Assay results as given in PubChem BioAssay AID1502 (Sanford-Burnham Center for Chemical Genomics, 2009).
The list shows a part of the results. A number with no mark means an inactive call. Active and inactive are the calls of the source. No stated cut-off is given here; in the data, active means inhibition above about 40%; inactive means the rest.

Target: Runt-related transcription factor 1 (Homo sapiens) + Core-binding factor subunit beta (Homo sapiens) (UniProt Q01196+Q13951)
Assay: Runt domain/CBFb interaction disruptors – biochemical, TR-FRET (AID 1502)
Details: TR-FRET RUNX1 Runt domain-CBFb binding; at 20 µM; hits give high values

Chain of Runt-related transcription factor 1 (Homo sapiens) + Core-binding factor subunit beta (Homo sapiens) (Q01196 whole entry, looked up, the tested form may be a part): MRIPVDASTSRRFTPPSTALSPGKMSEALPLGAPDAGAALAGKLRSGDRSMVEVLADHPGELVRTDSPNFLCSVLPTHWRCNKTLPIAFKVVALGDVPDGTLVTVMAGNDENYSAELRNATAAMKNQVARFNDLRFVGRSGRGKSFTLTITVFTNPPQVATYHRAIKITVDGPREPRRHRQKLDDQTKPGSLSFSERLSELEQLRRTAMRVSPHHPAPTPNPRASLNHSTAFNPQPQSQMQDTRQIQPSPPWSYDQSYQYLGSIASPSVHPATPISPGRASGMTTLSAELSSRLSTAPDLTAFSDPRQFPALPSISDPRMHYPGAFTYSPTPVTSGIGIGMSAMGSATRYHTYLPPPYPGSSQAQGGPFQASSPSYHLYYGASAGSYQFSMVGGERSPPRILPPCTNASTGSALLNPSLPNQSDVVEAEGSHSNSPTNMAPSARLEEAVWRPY
Chain of Runt-related transcription factor 1 (Homo sapiens) + Core-binding factor subunit beta (Homo sapiens) (Q13951 whole entry, looked up, the tested form may be a part): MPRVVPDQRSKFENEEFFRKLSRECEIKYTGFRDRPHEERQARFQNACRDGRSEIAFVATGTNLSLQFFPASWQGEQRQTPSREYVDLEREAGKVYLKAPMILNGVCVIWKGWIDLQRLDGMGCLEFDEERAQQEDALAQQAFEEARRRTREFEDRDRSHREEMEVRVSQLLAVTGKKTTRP

Point of comparison: `CCOC(=O)c1cc2c(=O)n3ccccc3nc2n(CC(C)C)c1=NC(=O)c1c(-c2c(F)cccc2Cl)noc1C`, inhibition -8.1%. Against it:
- CCCS(=O)(=O)N1CCCC(C(=O)NCc2ccco2)C1 (stereo unspecified) — higher, 2.1%
- COC(=O)Cn1c2ccc(C)cc2c2nc(C)sc21 — higher, 24.5%
- OCCN1CCN(C(=S)c2ccc(-c3ccccc3)cc2)CC1 — higher, 15.5%
- O=c1cc(CN2CCN(S(=O)(=O)/C=C/c3ccccc3)CC2)c2ccc(O)cc2o1 — higher, 34.5%
- CC(=O)Oc1ccc2c(C)c(CC(C)O)c(=O)oc2c1 (stereo unspecified) — higher, 14%
- O=C1c2ccccc2C(Nc2ccc3c(c2)OCCO3)N1Cc1ccco1 (stereo unspecified) — higher, 2%
- Cc1cc(C)c2c3c(sc2n1)C(c1ccccc1)C(C#N)=C(N)O3 (stereo unspecified) — higher, 1.6%
- COc1cccc2sc(Nc3nc(C)c(C(C)=O)s3)nc12 — higher, 0.6%
- CCN1C(=O)/C(=C2/Sc3ccccc3N2CCCS(=O)(=O)O)SC1=S — higher, 10.7%

`CCC(=O)Nc1c(S(=O)(=O)c2ccccc2)c2nc3ccccc3nc2n1Cc1ccccc1` was tested, and the inhibition was 62.4% (active).
